Measurements from PubChem BioAssay AID1159580 (chemical genetic matrix, 2015).
Several values for one entry are separate records, joined by “and”; a condition that tells them apart may be missing. Identical values can stand only once. Hit rate of the full screen: of about 5,500 compounds, about 2,000 (36%) were called active. About 18% were inconclusive and are not listed. Cut-off read from the data, not from the text of the source: active = normalized growth mostly below about 0.91 (no sharp cut-off); inconclusive = no clear call, values can overlap the other calls; inactive = mostly above about 0.92. The list shows a part of the results.

Assay: chemical genetic growth profiling, strain panel (AID 1159580);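 note: tested at 20 µM; growth read once vehicle control cultures reached saturation at 30 °C; 1 = growth at the plate median or of vehicle wells; lower values mean less growth of the strain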
Conditions: S. cerevisiae deletion strains, growth OD

Measured: normalized growth

CN1CC(=O)N=C1N
inactive: locus YAL013W, strain DEP1, hits give low values 1.01 | locus YAL021C, strain ccr4, hits give low values 1.01 | locus YAL026C, strain drs2, hits give low values 1.03 | locus YAL030W, strain snc1, hits give low values 1.02 | locus YBL061C, strain skt5, hits give low values 1.03 | locus YBR009C, strain hhf1, hits give low values 1.05 | locus YBR021W, strain FUR4, hits give low values 1 | locus YBR023C, strain chs3, hits give low values 1.03 | locus YBR171W, strain sec66, hits give low values 1.03 | locus YBR229C, strain ROT2, hits give low values 1 | locus YBR231C, strain swc5, hits give low values 1.03 | locus YBR279W, strain paf1, hits give low values 1.03 | locus YCL011C, strain gbp2, hits give low values 1.03 | locus YCL016C, strain dcc1, hits give low values 1.02 | locus YCL029C, strain bik1, hits give low values 0.986 | locus YCL061C, strain MRC1, hits give low values 1.01 | locus YCL069W, strain vba3, hits give low values 1.02 | locus YCR088W, strain abp1, hits give low values 1.01 | locus YDL005C, strain med2, hits give low values 1.02 | locus YDL035C, strain GPR1, hits give low values 1.01 | locus YDL040C, strain nat1, hits give low values 1.01 | locus YDL074C, strain BRE1, hits give low values 1.03 | locus YDL101C, strain DUN1, hits give low values 1.02 | locus YDL134C, strain PPH21, hits give low values 1 | locus YDL185W, strain tfp1, hits give low values 0.992 | locus YDL192W, strain arf1, hits give low values 1 | locus YDR001C, strain nth1, hits give low values 1.01 | locus YDR069C, strain doa4, hits give low values 1.04 | locus YDR101C, strain arx1, hits give low values 0.991 | locus YDR137W, strain rgp1, hits give low values 1.1 | locus YDR159W, strain sac3, hits give low values 1.05 | locus YDR162C, strain NBP2, hits give low values 1.02 | locus YDR195W, strain ref2 0.969 | locus YDR297W, strain sur2, hits give low values 1.02 | locus YDR318W, strain mcm21, hits give low values 0.997 | locus YDR334W, strain swr1, hits give low values 1.02 | locus YDR335W, strain msn5, hits give low values 1.03 | locus YDR388W, hits give low values 0.997 | locus YDR392W, strain spt3, hits give low values 1.02 | locus YDR502C, strain sam2, hits give low values 0.995 | locus YEL003W, strain gim4, hits give low values 1.04 | locus YEL037C, strain rad23, hits give low values 1.01 | locus YEL061C, strain CIN8 (second series), hits give low values 1.02 | locus YEL061C, strain CIN8, hits give low values 1.01 | locus YER015W, strain faa2, hits give low values 1.02 | locus YER016W, strain bim1, hits give low values 1.02 | locus YER110C, hits give low values 0.992 | locus YER111C, strain swi4, hits give low values 1.04 | locus YER155C, strain BEM2 (second series), hits give low values 1.06 | locus YER155C, strain BEM2, hits give low values 1.01 | locus YER167W, strain BCK2, hits give low values 1.01 | locus YFR010W, strain ubp6, hits give low values 1.03 | locus YGL078C, strain dbp3, hits give low values 0.995 | locus YGL086W, strain mad1, hits give low values 0.998 | locus YGL167C, strain pmr1, hits give low values 1.03 | locus YGL173C, strain kem1, hits give low values 1.03 | locus YGL227W, strain vid30, hits give low values 1.02 | locus YGL240W, strain doc1, hits give low values 1.05 | locus YGL248W, strain PDE1, hits give low values 1.01 | locus YGL253W, strain hxk2, hits give low values 1.02 | locus YGR078C, strain PAC10, hits give low values 1.01 | locus YGR135W, strain pre9, hits give low values 1 | locus YGR229C, strain SMI1, hits give low values 1.02 | locus YGR252W, strain gcn5, hits give low values 0.965 | locus YHR013C, strain ard1, hits give low values 1.06 | locus YHR027C, strain rpn1, hits give low values 1.02 | locus YHR030C, strain SLT2, hits give low values 1.01 and 0.962 | locus YHR079C, strain IRE1 (second series), hits give low values 0.994 | locus YHR079C, strain IRE1, hits give low values 0.966 | locus YHR094C, strain hxt1, hits give low values 0.994 | locus YHR129C, strain ARP1, hits give low values 1.01 | locus YHR142W, strain chs7, hits give low values 0.996 | locus YHR200W, strain rpn10, hits give low values 0.997 | locus YIL066C, strain RNR3, hits give low values 1.02 | locus YIL073C, strain SPO22, hits give low values 1.03 | locus YIL125W, strain kgd1, hits give low values 0.988 | locus YIR030C, strain dcg1, hits give low values 0.998 | locus YJL092W, strain hpr5, hits give low values 1.01 | locus YJL095W, strain BCK1 (second series), hits give low values 1.03 | locus YJL095W, strain BCK1, hits give low values 1.03 and 0.956 | locus YJL115W, strain asf1, hits give low values 1.02 | locus YJL129C, strain trk1, hits give low values 1.04 | locus YJL134W, strain LCB3, hits give low values 1.01 | locus YJL154C, strain vps35, hits give low values 1.02 | locus YJL164C, strain tpk1, hits give low values 1.05 | locus YJL166W, strain qcr8, hits give low values 1.03 | locus YJL168C, strain set2, hits give low values 1 | locus YJL187C, strain SWE1 (second series), hits give low values 1.02 | locus YJL187C, strain SWE1, hits give low values 1.03
